Assay results published in PubChem BioAssay (NCATS).
Inconclusive results are not listed. A call without a number means that no potency is given here. Active and inactive are the calls of the source. Unless noted, calls come from the whole dose curve; as a rule, active = well fitted curve in the direction sought with a large enough effect; inconclusive = small, poorly fitted or top-dose-only effect, or another doubt; inactive = no such curve, though single readings can be large; an effect the other way counts as inactive or inconclusive.

Tested on: not listed separately
Test: qHTS Validation Assay to Find Inhibitors of Chronic Active B-Cell Receptor Signaling (AID 485345; active = well fitted curve in the direction sought with a large enough effect in the main read-out, with a control signal flat, not every such curve was filed as active)
Details: ABC-DLBCL cells, chronic BCR signaling reporter, CBG luciferase; series mostly up to 46.1 µM
Method in brief: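 TMD8 ABC-DLBCL cells with dox-inducible green luciferase–IκBα fusion and red native luciferase; compounds 46 uM–3 nM, 4 h at 37C with doxycycline in 0.5% FBS IMDM. Green/red ratio normalized to basal and 10 uM MG-132.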

Structure (SMILES) | Potency
Cc1cn([C@H]2C=C[C@@H](CO)O2)c(=O)[nH]c1=O | inactive
Cn1c(=O)c2c(ncn2C)n(C)c1=O | inactive
CC12CC3CC(C)(C1)CC(N)(C3)C2 | inactive
CC(CCc1ccc(O)cc1)NCCc1ccc(O)c(O)c1 (stereo unspecified) | inactive
CCCCc1oc2ccccc2c1C(=O)c1cc(I)c(OCCN(CC)CC)c(I)c1 | inactive
CC1COc2c(N3CCN(C)CC3)c(F)cc3c(=O)c(C(=O)O)cn1c23 (stereo unspecified) | inactive
CCOC(=O)c1ncn2c1CN(C)C(=O)c1cc(F)ccc1-2 | inactive
CCC1(c2ccccc2)C(=O)NCNC1=O | inactive
NS(=O)(=O)c1cc2c(cc1Cl)NCNS2(=O)=O | inactive
CN1CCN2c3ccccc3Cc3ccccc3C2C1 (stereo unspecified) | inactive
NC(CO)C(=O)NNCc1ccc(O)c(O)c1O (stereo unspecified) | inactive
C[C@H]1c2cccc(O)c2C(O)=C2C(=O)[C@]3(O)C(O)=C(C(N)=O)C(=O)[C@@H](N(C)C)[C@@H]3[C@@H](O)[C@@H]21 | inactive
CC(C)C(=O)Nc1ccc([N+](=O)[O-])c(C(F)(F)F)c1 | inactive
CCC1(C)CC(=O)NC1=O (stereo unspecified) | inactive
NCCCCCC(=O)O | inactive
CN1CCC(=C2c3ccccc3CC(=O)c3sccc32)CC1 | inactive

Structure (SMILES) | Potency
C[C@](N)(Cc1ccc(O)c(O)c1)C(=O)O | inactive
Clc1ccccc1C(c1ccccc1)(c1ccccc1)n1ccnc1 | inactive
NC(=O)OCC(COC(N)=O)c1ccccc1 | inactive
CC(COc1ccccc1)N(CCCl)Cc1ccccc1 (stereo unspecified) | inactive
Nc1nnc(-c2cccc(Cl)c2Cl)c(N)n1 | inactive
NC12CC3CC(CC(C3)C1)C2 | inactive
COc1ccc2[nH]cc(CCNC(C)=O)c2c1 | inactive
Nc1nc2c(ncn2COC(CO)CO)c(=O)[nH]1 | inactive
Cc1ccccc1N1C(=O)c2cc(S(N)(=O)=O)c(Cl)cc2NC1C (stereo unspecified) | inactive
CN(C)c1nc(N(C)C)nc(N(C)C)n1 | inactive
CCOC(=O)C(C)(C)Oc1ccc(Cl)cc1 | inactive
CCc1cccc2c3c([nH]c12)C(CC)(CC(=O)O)OCC3 (stereo unspecified) | inactive
Cc1cc(C(C)(C)C)c(O)c(C)c1CC1=NCCN1 | inactive
CC(C)(Oc1ccc(C2CC2(Cl)Cl)cc1)C(=O)O (stereo unspecified) | inactive
COc1ccc2c(c1)c(CC(=O)O)c(C)n2C(=O)c1ccc(Cl)cc1 | inactive

Biological target: Beta-2 adrenergic receptor (Homo sapiens) (UniProt P07550)
Sequence (P07550 whole entry, looked up): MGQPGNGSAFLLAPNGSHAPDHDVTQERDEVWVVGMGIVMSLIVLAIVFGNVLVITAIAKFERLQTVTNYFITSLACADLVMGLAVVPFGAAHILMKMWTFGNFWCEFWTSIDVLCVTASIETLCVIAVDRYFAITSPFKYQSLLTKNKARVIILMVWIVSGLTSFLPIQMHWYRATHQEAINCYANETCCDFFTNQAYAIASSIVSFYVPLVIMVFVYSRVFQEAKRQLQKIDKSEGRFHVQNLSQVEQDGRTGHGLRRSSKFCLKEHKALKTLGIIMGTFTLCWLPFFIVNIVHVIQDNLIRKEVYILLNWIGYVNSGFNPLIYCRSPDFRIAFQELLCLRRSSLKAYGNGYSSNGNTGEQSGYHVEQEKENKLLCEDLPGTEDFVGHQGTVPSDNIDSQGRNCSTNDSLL
Test: qHTS validation assay of beta-arrestin-biased ligands of beta2-adrenergic receptor (AID 485366)
Details: cell-based beta-arrestin recruitment to ADRB2, qHTS; series mostly up to 46.1 µM
Method in brief: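 Arrestin-recruitment (Tango) reporter: ligand-bound beta2-AR recruits beta-arrestin, releasing tTA, which upregulates luciferase. Titrations of up to 46 microM incubated 18 hr at 37 degrees C before luminescent readout.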

Structure (SMILES) | outcome
Cc1cn([C@H]2C=C[C@@H](CO)O2)c(=O)[nH]c1=O | inactive
Cn1c(=O)c2c(ncn2C)n(C)c1=O | inactive
CC12CC3CC(C)(C1)CC(N)(C3)C2 | inactive
CC(CCc1ccc(O)cc1)NCCc1ccc(O)c(O)c1 (stereo unspecified) | inactive
CCCCc1oc2ccccc2c1C(=O)c1cc(I)c(OCCN(CC)CC)c(I)c1 | inactive
CC1COc2c(N3CCN(C)CC3)c(F)cc3c(=O)c(C(=O)O)cn1c23 (stereo unspecified) | inactive
CCOC(=O)c1ncn2c1CN(C)C(=O)c1cc(F)ccc1-2 | inactive
CCC1(c2ccccc2)C(=O)NCNC1=O | inactive
NS(=O)(=O)c1cc2c(cc1Cl)NCNS2(=O)=O | inactive
CN1CCN2c3ccccc3Cc3ccccc3C2C1 (stereo unspecified) | inactive
NC(CO)C(=O)NNCc1ccc(O)c(O)c1O (stereo unspecified) | inactive
C[C@H]1c2cccc(O)c2C(O)=C2C(=O)[C@]3(O)C(O)=C(C(N)=O)C(=O)[C@@H](N(C)C)[C@@H]3[C@@H](O)[C@@H]21 | inactive
CC(C)C(=O)Nc1ccc([N+](=O)[O-])c(C(F)(F)F)c1 | inactive
CCC1(C)CC(=O)NC1=O (stereo unspecified) | inactive
NCCCCCC(=O)O | inactive
CN1CCC(=C2c3ccccc3CC(=O)c3sccc32)CC1 | inactive

Structure (SMILES) | outcome
C[C@](N)(Cc1ccc(O)c(O)c1)C(=O)O | inactive
Clc1ccccc1C(c1ccccc1)(c1ccccc1)n1ccnc1 | inactive
NC(=O)OCC(COC(N)=O)c1ccccc1 | inactive
CC(COc1ccccc1)N(CCCl)Cc1ccccc1 (stereo unspecified) | inactive
Nc1nnc(-c2cccc(Cl)c2Cl)c(N)n1 | inactive
NC12CC3CC(CC(C3)C1)C2 | inactive
COc1ccc2[nH]cc(CCNC(C)=O)c2c1 | inactive
Nc1nc2c(ncn2COC(CO)CO)c(=O)[nH]1 | inactive
Cc1ccccc1N1C(=O)c2cc(S(N)(=O)=O)c(Cl)cc2NC1C (stereo unspecified) | inactive
CN(C)c1nc(N(C)C)nc(N(C)C)n1 | inactive
CCOC(=O)C(C)(C)Oc1ccc(Cl)cc1 | inactive
CCc1cccc2c3c([nH]c12)C(CC)(CC(=O)O)OCC3 (stereo unspecified) | inactive
Cc1cc(C(C)(C)C)c(O)c(C)c1CC1=NCCN1 | inactive
CC(C)(Oc1ccc(C2CC2(Cl)Cl)cc1)C(=O)O (stereo unspecified) | inactive
COc1ccc2c(c1)c(CC(=O)O)c(C)n2C(=O)c1ccc(Cl)cc1 | inactive

Biological target: ATP-dependent 6-phosphofructokinase (Trypanosoma brucei brucei) (UniProt O15648)
Sequence (O15648 whole entry, looked up): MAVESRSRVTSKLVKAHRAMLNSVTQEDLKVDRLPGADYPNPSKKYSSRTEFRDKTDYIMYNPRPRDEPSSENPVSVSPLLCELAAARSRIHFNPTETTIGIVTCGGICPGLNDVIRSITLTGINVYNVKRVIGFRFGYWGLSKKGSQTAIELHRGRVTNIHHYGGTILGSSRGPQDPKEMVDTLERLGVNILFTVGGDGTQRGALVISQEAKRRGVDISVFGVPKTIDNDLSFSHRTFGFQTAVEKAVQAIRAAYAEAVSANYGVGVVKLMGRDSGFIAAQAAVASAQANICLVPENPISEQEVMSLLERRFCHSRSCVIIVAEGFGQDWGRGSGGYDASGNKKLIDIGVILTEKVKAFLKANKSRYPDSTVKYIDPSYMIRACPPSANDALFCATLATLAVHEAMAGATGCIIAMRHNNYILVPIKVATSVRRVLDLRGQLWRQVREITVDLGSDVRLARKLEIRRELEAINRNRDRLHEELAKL
Test: qHTS Validation Assay to Find Inhibitors of T. brucei phosphofructokinase (AID 485368)
Details: T. brucei PFK enzyme assay, qHTS 7-point titration; series mostly up to 57.5 µM
Method in brief: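 Steps: substrate mix (0.5 mM F6P, 0.1 mM ATP, MgCl2, TEA pH 8.0); compound; 1.25 nM T. brucei PFK; 45 min RT; ATP depletion 10 min; ADP-to-ATP detection 10 min; luminescence read; curve fitting and classification.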

Structure (SMILES) | Potency
CCOC(=O)c1ncn2c1CN(C)C(=O)c1cc(F)ccc1-2 | inactive
C[C@H]1c2cccc(O)c2C(O)=C2C(=O)[C@]3(O)C(O)=C(C(N)=O)C(=O)[C@@H](N(C)C)[C@@H]3[C@@H](O)[C@@H]21 | inactive
Cc1ccccc1N1C(=O)c2cc(S(N)(=O)=O)c(Cl)cc2NC1C (stereo unspecified) | inactive
Cc1cc(C(C)(C)C)c(O)c(C)c1CC1=NCCN1 | inactive
